Test results reported in PMC7862700, “An all-to-all approach to the identification of sequence-specific readers for epigenetic DNA modifications on cytosine”.

Experiments:
Assay in all cases: DAPPL (digital affinity profiling via proximity ligation, sequencing); 10 mM Tris-HCl pH 7.5, 50 mM NaCl, 1 mM DTT, 4% glycerol, room temperature, 30 min; GST-TFs on glutathione beads, 16-mer random dsDNA library, 0.1% formaldehyde crosslink after washing; high values mean tight binding
[1] = target: T1, FLI1 (Homo sapiens, UniProt Q01543 1-452); details: protein: recombinant; tags: N-terminal GST; dsDNA, one strand shown
T1 sequence: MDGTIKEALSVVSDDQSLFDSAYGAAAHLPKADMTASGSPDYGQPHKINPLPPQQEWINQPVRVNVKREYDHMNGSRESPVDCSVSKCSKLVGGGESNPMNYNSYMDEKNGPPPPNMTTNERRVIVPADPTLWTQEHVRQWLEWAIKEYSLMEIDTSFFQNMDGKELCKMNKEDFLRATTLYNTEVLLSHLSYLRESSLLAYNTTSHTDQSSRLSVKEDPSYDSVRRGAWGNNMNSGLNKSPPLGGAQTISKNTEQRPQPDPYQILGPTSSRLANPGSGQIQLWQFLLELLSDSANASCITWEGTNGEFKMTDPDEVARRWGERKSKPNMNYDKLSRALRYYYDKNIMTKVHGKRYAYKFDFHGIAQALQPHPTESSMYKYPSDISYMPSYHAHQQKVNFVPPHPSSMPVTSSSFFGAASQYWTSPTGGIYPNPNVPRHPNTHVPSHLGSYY
Outline: (§1)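 Pools were built from human transcription factors expressed in yeast as GST fusions, captured on glutathione beads and DNA-barcoded, along with a tag-only sample. Incubation with 200 nmole of a 16-mer random double-stranded DNA library lasted 30 min at room temperature in Tris/NaCl/DTT/glycerol buffer, and was followed by washing, 0.1% formaldehyde crosslinking, proximity ligation, PCR amplification and Illumina NextSeq500 sequencing. Binding signal is the quotient of each hexamer's read frequency for a factor and its frequency for the tag-only sample.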

[2] = target: T2, ELK1 (Homo sapiens, UniProt P19419 1-428); details: protein: recombinant; tags: N-terminal GST; dsDNA, one strand shown
T2 sequence: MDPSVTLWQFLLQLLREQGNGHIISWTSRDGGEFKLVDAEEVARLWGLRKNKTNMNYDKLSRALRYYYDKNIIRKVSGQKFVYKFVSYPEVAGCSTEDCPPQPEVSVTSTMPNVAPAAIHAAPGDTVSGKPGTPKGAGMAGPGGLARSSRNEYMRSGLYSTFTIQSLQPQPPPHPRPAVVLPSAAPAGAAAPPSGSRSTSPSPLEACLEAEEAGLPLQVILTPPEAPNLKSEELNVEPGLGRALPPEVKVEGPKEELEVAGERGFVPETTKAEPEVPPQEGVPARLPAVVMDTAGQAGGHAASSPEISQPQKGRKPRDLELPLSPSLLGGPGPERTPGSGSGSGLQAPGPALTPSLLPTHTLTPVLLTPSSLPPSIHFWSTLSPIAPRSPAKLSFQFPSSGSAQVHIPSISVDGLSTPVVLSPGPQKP
Outline: as §1

[3] = target: T3, GABPA (Homo sapiens, UniProt Q06546 1-454); details: protein: recombinant; tags: N-terminal GST; dsDNA, one strand shown
T3 sequence: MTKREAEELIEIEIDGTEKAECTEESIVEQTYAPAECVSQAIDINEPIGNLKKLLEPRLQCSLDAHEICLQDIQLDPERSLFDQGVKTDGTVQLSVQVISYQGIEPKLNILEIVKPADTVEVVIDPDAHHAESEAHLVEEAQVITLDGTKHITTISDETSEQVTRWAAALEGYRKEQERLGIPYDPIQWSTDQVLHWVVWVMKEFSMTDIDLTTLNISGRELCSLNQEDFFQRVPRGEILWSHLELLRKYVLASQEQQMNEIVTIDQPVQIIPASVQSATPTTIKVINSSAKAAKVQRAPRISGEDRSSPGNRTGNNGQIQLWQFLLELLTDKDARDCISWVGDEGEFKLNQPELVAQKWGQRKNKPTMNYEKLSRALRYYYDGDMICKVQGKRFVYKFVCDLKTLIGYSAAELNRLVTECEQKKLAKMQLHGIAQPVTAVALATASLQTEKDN
Outline: as §1

[4] = target: T4, ERG (Homo sapiens, UniProt P11308 1-479); details: protein: recombinant; tags: N-terminal GST; dsDNA, one strand shown
T4 sequence: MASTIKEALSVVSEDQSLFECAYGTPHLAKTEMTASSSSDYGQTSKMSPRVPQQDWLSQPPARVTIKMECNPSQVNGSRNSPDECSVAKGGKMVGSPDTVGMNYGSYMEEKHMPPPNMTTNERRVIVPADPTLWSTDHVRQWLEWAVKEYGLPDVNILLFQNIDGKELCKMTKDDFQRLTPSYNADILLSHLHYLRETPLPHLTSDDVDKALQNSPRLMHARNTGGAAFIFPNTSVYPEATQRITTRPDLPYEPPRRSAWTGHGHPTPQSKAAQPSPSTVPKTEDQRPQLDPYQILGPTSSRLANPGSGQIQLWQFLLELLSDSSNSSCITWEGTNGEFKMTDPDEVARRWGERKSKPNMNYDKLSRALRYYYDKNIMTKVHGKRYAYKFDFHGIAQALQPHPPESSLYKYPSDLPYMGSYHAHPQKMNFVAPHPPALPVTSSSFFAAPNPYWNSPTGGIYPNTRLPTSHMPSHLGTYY
Outline: as §1

[5] = target: ELF1 (Homo sapiens, UniProt P32519 1-619); details: protein: recombinant; tags: N-terminal GST; dsDNA, one strand shown
Outline: as §1

[6] = target: T5, EHF (Homo sapiens, UniProt Q9NZC4 1-300); details: protein: recombinant; tags: N-terminal GST; dsDNA, one strand shown
T5 sequence: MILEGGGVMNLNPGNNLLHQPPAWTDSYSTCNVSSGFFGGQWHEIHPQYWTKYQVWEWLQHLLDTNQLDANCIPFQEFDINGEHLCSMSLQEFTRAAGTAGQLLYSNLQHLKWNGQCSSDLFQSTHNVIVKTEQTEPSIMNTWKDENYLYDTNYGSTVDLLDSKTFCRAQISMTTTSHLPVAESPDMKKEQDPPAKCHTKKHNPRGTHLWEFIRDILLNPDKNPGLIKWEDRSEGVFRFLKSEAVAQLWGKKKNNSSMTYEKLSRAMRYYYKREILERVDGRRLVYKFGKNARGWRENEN
Outline: as §1

[7] = target: SPI1 (Homo sapiens, UniProt P17947 1-270); details: protein: recombinant; tags: N-terminal GST; dsDNA, one strand shown
Outline: as §1

[8] = target: SPIB (Homo sapiens, UniProt Q01892 1-262); details: protein: recombinant; tags: N-terminal GST; dsDNA, one strand shown
Outline: as §1

[9] = target: T6, ELK3 (Homo sapiens, UniProt P41970 1-407); details: protein: recombinant; tags: N-terminal GST; dsDNA, one strand shown
T6 sequence: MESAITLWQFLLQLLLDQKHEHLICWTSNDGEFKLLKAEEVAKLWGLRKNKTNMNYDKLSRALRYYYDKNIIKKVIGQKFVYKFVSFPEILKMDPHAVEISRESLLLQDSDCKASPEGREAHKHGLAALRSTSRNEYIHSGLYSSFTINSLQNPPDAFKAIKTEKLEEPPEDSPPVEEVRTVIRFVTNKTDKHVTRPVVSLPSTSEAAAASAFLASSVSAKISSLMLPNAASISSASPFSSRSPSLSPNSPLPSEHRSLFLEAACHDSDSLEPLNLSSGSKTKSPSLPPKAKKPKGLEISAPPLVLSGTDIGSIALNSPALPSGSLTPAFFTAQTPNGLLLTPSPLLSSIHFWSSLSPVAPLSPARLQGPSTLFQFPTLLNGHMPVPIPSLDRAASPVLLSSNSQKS
Outline: as §1

[10] = target: T7, FEV (Homo sapiens, UniProt Q99581 1-238); details: protein: recombinant; tags: N-terminal GST; dsDNA, one strand shown
T7 sequence: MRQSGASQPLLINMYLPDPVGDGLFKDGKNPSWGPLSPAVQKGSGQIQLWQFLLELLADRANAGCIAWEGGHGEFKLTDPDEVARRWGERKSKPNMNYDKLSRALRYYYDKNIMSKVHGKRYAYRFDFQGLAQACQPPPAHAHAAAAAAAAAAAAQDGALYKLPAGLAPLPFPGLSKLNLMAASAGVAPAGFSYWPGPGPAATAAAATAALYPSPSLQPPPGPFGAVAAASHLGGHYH
Outline: as §1

[11] = target: ETV5 (Homo sapiens, UniProt P41161 1-510); details: protein: recombinant; tags: N-terminal GST; dsDNA, one strand shown
Outline: as §1

[12] = target: HSF1 (Homo sapiens, UniProt Q00613 1-529); details: protein: recombinant; tags: N-terminal GST; chain copies: 3; dsDNA, one strand shown
Outline: as §1

[13] = target: T8, SPIC (Homo sapiens, UniProt Q8N5J4 1-248); details: protein: recombinant; tags: N-terminal GST; dsDNA, one strand shown
T8 sequence: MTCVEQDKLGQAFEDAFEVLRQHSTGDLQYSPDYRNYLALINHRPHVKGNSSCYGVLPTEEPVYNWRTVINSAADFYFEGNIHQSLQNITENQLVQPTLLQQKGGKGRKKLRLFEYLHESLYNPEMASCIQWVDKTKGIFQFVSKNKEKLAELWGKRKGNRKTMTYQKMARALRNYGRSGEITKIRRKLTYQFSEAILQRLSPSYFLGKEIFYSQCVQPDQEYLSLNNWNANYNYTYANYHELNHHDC
Outline: as §1

[14] = target: ELF4 (Homo sapiens, UniProt Q99607 1-663); details: protein: recombinant; tags: N-terminal GST; dsDNA, one strand shown
Outline: as §1

[15] = target: T9, ELK4 (Homo sapiens, UniProt P28324-2 1-405); details: protein: recombinant; tags: N-terminal GST; dsDNA, one strand shown
T9 sequence: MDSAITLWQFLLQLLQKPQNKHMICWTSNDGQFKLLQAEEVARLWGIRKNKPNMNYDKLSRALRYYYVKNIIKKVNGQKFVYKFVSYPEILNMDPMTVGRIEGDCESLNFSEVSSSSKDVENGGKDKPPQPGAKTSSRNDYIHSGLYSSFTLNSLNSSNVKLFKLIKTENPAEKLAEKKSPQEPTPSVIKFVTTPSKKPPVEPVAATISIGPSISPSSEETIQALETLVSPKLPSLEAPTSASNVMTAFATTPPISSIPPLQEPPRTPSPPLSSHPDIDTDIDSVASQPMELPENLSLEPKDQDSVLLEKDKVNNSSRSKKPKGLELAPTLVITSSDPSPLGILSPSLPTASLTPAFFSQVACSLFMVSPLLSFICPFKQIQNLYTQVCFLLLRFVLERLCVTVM
Outline: as §1

[16] = target: T10, ETV2 (Homo sapiens, UniProt O00321 1-342); details: protein: recombinant; tags: N-terminal GST; dsDNA, one strand shown
T10 sequence: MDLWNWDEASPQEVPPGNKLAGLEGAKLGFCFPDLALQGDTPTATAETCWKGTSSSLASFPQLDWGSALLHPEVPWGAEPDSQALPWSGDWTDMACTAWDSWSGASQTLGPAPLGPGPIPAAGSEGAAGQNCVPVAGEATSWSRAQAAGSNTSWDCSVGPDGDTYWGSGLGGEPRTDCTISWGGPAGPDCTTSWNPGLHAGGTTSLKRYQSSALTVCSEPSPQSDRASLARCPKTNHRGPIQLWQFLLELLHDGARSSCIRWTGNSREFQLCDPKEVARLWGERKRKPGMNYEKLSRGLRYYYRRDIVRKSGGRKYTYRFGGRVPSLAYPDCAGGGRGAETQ
Outline: as §1

[17] = target: T11, ELF3 (Homo sapiens, UniProt P78545 1-371); details: protein: recombinant; tags: N-terminal GST; dsDNA, one strand shown
T11 sequence: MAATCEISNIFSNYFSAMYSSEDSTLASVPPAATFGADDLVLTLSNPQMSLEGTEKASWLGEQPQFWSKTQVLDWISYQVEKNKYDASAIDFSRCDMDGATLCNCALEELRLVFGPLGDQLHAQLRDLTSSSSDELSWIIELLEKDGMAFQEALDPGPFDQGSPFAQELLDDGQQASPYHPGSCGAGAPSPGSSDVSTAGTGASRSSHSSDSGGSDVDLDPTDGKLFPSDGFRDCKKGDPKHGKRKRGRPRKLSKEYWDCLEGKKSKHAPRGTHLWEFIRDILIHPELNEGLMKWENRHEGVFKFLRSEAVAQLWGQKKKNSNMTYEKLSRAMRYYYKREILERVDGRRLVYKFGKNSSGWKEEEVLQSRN
Outline: as §1

[18] = target: CRX (Homo sapiens, UniProt O43186 1-299); details: protein: recombinant; tags: N-terminal GST; dsDNA, one strand shown
Outline: as §1

[19] = target: ETV1 (Homo sapiens, UniProt P50549 1-477); details: protein: recombinant; tags: N-terminal GST; dsDNA, one strand shown
Outline: as §1

HSF1, sequence (Q00613 whole entry): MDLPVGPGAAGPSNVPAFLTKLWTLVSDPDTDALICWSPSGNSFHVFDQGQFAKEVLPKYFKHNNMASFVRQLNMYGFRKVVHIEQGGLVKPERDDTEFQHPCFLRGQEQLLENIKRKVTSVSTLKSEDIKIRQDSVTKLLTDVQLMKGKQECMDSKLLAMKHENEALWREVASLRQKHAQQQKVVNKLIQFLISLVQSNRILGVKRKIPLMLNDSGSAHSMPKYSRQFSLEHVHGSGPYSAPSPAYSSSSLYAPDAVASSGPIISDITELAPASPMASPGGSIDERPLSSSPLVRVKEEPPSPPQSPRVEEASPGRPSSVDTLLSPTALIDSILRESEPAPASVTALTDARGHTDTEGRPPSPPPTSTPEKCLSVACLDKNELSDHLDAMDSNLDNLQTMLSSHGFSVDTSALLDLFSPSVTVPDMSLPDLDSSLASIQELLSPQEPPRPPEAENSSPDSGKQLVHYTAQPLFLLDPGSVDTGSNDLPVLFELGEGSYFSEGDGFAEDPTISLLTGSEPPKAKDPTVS
SPIB, sequence (Q01892 whole entry): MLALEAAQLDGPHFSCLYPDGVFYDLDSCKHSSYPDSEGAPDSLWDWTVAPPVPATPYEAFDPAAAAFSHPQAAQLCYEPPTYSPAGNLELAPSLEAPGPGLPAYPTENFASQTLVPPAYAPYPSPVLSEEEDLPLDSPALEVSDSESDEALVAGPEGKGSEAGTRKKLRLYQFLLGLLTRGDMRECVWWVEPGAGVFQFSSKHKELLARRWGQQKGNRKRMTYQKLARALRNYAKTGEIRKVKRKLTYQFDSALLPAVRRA
ELF4, sequence (Q99607 whole entry): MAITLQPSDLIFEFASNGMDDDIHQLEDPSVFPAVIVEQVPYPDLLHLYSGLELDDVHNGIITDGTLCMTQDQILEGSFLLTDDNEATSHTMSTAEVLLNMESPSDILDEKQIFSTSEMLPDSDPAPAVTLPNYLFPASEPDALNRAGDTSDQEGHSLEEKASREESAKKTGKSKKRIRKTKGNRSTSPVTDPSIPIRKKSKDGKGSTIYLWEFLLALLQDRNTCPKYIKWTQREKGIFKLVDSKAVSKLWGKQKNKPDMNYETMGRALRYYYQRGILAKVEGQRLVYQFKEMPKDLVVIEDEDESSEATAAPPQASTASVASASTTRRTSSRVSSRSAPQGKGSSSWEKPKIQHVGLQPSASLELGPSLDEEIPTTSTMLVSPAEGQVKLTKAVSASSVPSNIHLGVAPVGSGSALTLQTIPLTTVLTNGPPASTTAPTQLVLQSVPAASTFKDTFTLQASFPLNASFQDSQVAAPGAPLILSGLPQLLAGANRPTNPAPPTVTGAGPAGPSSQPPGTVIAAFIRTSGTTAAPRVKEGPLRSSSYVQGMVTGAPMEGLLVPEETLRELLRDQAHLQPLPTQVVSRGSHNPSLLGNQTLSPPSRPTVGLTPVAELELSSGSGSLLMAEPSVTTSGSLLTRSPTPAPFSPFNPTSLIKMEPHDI
CRX, sequence (O43186 whole entry): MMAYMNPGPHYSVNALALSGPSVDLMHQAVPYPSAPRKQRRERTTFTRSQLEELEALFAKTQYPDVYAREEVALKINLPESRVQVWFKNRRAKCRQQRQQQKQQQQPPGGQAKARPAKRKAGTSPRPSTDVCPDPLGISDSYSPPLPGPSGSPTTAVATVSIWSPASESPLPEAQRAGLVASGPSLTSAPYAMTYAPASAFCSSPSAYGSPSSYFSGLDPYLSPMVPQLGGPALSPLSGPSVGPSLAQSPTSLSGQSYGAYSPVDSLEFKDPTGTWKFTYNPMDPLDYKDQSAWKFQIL
ETV5, sequence (P41161 whole entry): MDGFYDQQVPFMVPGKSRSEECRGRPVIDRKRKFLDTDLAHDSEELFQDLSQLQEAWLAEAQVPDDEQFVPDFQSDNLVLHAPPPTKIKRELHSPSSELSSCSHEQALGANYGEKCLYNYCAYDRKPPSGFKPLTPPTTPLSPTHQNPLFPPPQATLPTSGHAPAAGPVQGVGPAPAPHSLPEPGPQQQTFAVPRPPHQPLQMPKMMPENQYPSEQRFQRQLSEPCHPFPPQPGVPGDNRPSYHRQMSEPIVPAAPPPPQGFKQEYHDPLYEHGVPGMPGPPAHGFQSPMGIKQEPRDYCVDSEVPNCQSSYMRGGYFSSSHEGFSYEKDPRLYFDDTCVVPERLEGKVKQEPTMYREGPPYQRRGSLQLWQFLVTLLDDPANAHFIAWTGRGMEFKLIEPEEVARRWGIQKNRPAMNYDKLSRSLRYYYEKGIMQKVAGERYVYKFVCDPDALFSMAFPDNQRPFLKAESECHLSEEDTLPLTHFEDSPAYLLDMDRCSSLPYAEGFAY
ETV1, sequence (P50549 whole entry): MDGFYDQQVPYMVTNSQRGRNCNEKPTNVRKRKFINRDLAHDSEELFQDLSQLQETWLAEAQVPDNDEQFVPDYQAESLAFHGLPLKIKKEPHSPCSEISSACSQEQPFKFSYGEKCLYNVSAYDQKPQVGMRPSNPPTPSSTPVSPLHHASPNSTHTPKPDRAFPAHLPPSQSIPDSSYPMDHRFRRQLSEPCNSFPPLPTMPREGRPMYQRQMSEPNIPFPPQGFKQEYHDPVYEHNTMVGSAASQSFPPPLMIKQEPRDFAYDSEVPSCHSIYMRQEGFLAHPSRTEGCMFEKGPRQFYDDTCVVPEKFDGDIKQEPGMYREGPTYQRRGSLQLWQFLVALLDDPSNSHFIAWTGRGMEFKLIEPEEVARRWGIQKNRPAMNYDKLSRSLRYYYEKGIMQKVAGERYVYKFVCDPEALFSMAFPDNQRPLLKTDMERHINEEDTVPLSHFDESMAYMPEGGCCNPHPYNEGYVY
ELF1, sequence (P32519 whole entry): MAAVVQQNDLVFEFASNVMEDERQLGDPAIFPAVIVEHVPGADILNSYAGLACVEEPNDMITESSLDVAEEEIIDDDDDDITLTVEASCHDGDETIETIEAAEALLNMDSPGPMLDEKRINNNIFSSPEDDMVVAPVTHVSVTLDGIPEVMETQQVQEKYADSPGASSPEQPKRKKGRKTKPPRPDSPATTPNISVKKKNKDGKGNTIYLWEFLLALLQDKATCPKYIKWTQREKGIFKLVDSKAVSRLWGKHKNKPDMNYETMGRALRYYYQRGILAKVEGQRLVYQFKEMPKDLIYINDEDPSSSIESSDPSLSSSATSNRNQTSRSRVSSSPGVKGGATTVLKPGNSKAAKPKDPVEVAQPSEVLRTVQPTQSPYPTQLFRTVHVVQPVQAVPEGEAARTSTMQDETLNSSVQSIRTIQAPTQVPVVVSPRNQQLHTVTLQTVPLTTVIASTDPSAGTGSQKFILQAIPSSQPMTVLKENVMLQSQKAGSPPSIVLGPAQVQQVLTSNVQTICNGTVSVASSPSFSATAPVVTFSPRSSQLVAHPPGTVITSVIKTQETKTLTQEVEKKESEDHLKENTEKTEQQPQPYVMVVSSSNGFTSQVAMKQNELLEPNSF

ATCAAC
binding signal [1]: 1.12 fold enrichment (6-mer frequency, TF over GST control) | binding signal [2]: 1.19 fold enrichment (6-mer frequency, TF over GST control) | binding signal [3]: 1.19 fold enrichment (6-mer frequency, TF over GST control) | binding signal [4]: 1.07 fold enrichment (6-mer frequency, TF over GST control) | binding signal [5]: 1.13 fold enrichment (6-mer frequency, TF over GST control) | binding signal [6]: 1.12 fold enrichment (6-mer frequency, TF over GST control) | binding signal [7]: 1.08 fold enrichment (6-mer frequency, TF over GST control) | binding signal [8]: 1.1 fold enrichment (6-mer frequency, TF over GST control) | binding signal [9]: 1.21 fold enrichment (6-mer frequency, TF over GST control) | binding signal [10]: 1.13 fold enrichment (6-mer frequency, TF over GST control) | binding signal [11]: 1.04 fold enrichment (6-mer frequency, TF over GST control) | binding signal [12]: 1.02 fold enrichment (6-mer frequency, TF over GST control) | binding signal [13]: 1.03 fold enrichment (6-mer frequency, TF over GST control) | binding signal [14]: 1.09 fold enrichment (6-mer frequency, TF over GST control) | binding signal [15]: 1.14 fold enrichment (6-mer frequency, TF over GST control) | binding signal [16]: 1.18 fold enrichment (6-mer frequency, TF over GST control) | binding signal [17]: 1.08 fold enrichment (6-mer frequency, TF over GST control) | binding signal [18]: 1.25 fold enrichment (6-mer frequency, TF over GST control) | binding signal [19]: 1.1 fold enrichment (6-mer frequency, TF over GST control)
